ChEMBL document CHEMBL2218924, “A broad activity screen in support of a chemogenomic map for kinase signalling research and drug discovery” (Biochem J, 2013)

Experiments:
[1] = molecular target: T1, Protein kinase C zeta type (Homo sapiens) (UniProt Q05513); conditions: at 1 µM
T1 sequence (whole entry): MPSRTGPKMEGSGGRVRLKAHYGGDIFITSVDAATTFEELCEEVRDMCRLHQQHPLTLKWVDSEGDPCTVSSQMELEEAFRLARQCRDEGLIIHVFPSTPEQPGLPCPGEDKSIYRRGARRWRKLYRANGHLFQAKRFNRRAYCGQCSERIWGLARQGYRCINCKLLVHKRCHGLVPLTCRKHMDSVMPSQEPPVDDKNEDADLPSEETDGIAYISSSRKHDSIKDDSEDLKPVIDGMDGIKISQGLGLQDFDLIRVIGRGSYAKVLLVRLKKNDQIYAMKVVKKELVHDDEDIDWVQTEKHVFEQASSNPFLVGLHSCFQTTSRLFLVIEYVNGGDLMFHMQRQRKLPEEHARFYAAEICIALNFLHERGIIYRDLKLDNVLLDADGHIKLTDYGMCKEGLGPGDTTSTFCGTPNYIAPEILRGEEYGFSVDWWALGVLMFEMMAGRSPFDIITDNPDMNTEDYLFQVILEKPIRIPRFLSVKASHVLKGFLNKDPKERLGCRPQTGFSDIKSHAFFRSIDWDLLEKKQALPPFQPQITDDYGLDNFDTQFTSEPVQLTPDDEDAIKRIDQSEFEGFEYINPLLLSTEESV

[2] = molecular target: Tyrosine-protein kinase ABL1 (Homo sapiens) (UniProt P00519); conditions: at 10 µM
Tyrosine-protein kinase ABL1 (Homo sapiens), sequence (P00519 whole entry): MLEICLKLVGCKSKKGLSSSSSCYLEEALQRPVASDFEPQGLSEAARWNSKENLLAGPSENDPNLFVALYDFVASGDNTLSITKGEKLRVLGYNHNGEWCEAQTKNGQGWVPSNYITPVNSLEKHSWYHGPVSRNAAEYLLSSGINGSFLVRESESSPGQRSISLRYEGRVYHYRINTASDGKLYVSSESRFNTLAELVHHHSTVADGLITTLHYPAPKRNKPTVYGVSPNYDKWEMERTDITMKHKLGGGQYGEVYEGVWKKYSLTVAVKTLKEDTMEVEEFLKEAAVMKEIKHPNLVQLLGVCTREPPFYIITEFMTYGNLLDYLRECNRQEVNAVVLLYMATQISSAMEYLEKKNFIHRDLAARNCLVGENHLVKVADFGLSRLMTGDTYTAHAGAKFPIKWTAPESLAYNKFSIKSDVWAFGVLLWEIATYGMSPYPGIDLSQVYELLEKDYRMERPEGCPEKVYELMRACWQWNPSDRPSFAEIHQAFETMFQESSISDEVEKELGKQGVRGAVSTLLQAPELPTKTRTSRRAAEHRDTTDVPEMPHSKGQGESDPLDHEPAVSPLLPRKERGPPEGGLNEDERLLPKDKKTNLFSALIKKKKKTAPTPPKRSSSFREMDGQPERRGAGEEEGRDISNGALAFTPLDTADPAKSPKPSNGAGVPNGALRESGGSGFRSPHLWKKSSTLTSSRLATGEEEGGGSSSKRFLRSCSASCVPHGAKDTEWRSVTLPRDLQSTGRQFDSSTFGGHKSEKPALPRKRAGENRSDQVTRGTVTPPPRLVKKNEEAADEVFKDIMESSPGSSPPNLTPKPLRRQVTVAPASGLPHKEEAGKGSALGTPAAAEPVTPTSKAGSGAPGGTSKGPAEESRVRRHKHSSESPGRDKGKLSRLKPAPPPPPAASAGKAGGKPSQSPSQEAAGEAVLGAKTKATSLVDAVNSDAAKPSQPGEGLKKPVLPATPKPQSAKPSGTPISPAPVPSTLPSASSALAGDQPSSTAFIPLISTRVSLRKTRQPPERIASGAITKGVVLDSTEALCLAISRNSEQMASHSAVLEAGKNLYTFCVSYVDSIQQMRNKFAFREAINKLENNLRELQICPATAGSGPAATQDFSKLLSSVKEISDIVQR

[3] = molecular target: Tyrosine-protein kinase ABL2 (Homo sapiens) (UniProt P42684); conditions: at 1 µM
[4] = molecular target: Tyrosine-protein kinase ABL2 (Homo sapiens) (UniProt P42684); conditions: at 10 µM
[5] = molecular target: T2, Aurora kinase A (Homo sapiens) (UniProt O14965); conditions: at 1 µM
T2 sequence (whole entry): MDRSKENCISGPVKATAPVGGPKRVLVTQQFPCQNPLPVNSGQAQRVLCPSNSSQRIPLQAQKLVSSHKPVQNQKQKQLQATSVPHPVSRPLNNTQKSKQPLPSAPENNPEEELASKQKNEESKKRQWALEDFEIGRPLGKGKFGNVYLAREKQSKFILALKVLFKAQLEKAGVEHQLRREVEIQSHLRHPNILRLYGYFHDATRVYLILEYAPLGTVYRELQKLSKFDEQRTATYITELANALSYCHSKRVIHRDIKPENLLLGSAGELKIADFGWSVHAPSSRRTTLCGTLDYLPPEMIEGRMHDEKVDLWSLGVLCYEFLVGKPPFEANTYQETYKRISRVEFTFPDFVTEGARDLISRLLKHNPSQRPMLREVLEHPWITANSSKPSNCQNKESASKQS

[6] = molecular target: T2, Aurora kinase A (Homo sapiens); conditions: at 10 µM
[7] = molecular target: Aurora kinase B (Homo sapiens) (UniProt Q96GD4); conditions: at 1 µM
Aurora kinase B (Homo sapiens), sequence (Q96GD4 whole entry): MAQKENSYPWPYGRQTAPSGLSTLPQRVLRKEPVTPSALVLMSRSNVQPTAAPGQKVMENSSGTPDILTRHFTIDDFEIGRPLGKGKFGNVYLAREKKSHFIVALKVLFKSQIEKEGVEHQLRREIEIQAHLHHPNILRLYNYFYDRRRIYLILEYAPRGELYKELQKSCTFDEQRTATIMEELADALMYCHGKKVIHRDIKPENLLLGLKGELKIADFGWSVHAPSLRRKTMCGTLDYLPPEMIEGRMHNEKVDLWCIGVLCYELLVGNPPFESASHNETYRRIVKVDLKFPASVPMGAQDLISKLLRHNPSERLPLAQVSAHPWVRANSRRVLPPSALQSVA

[8] = molecular target: Aurora kinase B (Homo sapiens) (UniProt Q96GD4); conditions: at 10 µM
[9] = molecular target: T3, Aurora kinase C (Homo sapiens) (UniProt Q9UQB9); conditions: at 1 µM
T3 sequence (whole entry): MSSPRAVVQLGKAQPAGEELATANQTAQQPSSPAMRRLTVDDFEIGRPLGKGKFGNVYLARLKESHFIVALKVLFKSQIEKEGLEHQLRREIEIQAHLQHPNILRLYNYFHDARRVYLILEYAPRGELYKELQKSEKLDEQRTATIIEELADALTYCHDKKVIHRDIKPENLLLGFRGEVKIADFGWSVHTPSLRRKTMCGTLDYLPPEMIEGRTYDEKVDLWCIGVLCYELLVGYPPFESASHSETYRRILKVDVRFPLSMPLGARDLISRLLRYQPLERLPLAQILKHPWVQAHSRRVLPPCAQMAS

[10] = molecular target: Tyrosine-protein kinase receptor UFO (Homo sapiens) (UniProt P30530); conditions: at 10 µM
Tyrosine-protein kinase receptor UFO (Homo sapiens), sequence (P30530 whole entry): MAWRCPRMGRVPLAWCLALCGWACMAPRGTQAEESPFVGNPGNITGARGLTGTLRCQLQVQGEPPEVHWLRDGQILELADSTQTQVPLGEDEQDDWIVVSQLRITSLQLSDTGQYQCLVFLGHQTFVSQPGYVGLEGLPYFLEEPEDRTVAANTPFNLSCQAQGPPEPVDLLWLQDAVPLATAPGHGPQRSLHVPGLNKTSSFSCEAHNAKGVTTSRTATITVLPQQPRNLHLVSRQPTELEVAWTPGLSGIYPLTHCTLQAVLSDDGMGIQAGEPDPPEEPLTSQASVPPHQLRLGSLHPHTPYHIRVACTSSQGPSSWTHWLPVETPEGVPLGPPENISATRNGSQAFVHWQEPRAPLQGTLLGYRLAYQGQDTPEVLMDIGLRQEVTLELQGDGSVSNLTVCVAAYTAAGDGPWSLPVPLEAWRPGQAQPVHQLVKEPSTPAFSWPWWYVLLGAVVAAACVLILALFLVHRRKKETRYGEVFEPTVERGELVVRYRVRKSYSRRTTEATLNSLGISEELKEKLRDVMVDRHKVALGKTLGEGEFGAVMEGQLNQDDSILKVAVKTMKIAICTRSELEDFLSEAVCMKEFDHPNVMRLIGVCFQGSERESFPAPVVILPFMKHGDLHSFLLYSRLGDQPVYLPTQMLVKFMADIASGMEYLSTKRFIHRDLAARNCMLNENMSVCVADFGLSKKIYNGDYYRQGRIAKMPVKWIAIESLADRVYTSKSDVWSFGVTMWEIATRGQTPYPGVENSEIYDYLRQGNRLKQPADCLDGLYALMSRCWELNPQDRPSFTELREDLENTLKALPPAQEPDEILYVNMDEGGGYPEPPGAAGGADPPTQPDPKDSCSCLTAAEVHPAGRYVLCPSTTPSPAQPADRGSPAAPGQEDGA

[11] = molecular target: Tyrosine-protein kinase BTK (Homo sapiens) (UniProt Q06187); conditions: at 1 µM
Tyrosine-protein kinase BTK (Homo sapiens), sequence (Q06187 whole entry): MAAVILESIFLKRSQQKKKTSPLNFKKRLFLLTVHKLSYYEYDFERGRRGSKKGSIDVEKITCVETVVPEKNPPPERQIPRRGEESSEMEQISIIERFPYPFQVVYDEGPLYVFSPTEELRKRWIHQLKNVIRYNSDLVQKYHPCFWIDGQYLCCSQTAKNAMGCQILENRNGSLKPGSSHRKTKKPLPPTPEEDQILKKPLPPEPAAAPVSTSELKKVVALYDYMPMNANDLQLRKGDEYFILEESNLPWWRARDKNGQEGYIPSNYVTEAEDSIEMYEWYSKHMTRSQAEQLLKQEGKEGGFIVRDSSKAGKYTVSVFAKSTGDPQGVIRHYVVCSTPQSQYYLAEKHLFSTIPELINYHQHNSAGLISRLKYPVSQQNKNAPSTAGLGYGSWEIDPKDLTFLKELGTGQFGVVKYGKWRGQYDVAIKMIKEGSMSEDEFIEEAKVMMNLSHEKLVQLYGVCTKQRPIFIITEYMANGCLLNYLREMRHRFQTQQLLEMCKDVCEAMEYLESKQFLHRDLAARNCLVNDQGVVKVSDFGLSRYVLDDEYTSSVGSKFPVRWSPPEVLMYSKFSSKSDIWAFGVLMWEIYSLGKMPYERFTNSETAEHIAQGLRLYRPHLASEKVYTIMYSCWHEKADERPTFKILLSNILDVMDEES

[12] = molecular target: Tyrosine-protein kinase BTK (Homo sapiens) (UniProt Q06187); conditions: at 10 µM
[13] = molecular target: Tyrosine-protein kinase Blk (Homo sapiens) (UniProt P51451); conditions: at 10 µM
Tyrosine-protein kinase Blk (Homo sapiens), sequence (P51451 2-505 limits assumed): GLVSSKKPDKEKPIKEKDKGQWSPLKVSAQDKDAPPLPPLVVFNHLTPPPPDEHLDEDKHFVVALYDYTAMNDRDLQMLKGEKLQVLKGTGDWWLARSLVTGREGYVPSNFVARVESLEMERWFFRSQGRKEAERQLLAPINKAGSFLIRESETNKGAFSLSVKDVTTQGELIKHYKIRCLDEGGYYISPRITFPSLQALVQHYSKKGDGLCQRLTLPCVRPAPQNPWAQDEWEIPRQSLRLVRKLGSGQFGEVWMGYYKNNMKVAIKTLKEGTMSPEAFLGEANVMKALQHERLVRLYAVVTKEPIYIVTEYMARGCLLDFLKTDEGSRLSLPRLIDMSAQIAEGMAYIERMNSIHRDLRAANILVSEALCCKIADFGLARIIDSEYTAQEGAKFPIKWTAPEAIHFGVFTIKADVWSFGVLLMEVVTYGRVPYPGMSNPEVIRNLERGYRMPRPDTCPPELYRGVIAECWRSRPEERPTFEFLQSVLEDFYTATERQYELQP

[14] = molecular target: T4, Mitogen-activated protein kinase kinase kinase 5 (Homo sapiens) (UniProt Q99683); conditions: at 10 µM
T4 sequence (whole entry): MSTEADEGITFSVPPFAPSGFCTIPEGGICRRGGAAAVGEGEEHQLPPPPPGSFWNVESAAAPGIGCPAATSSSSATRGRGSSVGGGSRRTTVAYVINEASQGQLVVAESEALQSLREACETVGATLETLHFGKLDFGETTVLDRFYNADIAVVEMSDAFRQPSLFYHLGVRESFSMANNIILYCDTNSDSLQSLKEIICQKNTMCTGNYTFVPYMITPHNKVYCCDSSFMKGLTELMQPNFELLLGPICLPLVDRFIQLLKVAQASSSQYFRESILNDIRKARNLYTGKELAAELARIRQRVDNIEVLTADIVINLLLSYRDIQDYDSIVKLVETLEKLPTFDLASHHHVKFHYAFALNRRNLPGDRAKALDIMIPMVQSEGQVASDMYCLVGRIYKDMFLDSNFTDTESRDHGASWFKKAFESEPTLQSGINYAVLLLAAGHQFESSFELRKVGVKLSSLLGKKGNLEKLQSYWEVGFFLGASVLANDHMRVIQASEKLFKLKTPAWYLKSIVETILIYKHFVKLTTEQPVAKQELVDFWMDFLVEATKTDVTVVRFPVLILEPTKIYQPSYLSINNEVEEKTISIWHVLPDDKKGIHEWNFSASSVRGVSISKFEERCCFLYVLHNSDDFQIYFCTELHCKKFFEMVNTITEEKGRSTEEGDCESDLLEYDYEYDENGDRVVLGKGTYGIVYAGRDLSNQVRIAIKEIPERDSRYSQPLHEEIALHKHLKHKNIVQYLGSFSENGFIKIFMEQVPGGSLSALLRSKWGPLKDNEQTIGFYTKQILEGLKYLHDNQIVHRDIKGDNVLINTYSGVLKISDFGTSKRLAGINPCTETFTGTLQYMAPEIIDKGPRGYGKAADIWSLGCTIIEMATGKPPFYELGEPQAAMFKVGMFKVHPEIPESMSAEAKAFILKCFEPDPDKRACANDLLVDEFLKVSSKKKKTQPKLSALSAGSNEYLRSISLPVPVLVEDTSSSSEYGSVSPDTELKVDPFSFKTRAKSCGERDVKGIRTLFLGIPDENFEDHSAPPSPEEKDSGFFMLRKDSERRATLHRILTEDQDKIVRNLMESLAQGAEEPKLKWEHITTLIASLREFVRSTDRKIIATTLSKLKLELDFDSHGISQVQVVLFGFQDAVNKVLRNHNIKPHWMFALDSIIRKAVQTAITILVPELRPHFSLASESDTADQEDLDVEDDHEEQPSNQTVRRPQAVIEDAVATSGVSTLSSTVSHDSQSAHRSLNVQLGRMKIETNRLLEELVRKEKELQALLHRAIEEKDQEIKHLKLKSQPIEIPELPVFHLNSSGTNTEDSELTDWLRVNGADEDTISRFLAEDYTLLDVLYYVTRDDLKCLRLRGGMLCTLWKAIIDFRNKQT

[15] = molecular target: Tyrosine-protein kinase ABL1 (Homo sapiens) (UniProt P00519); conditions: at 1 µM
[16] = molecular target: T3, Aurora kinase C (Homo sapiens); conditions: at 10 µM
[17] = molecular target: Tyrosine-protein kinase receptor UFO (Homo sapiens) (UniProt P30530); conditions: at 1 µM
[18] = molecular target: Tyrosine-protein kinase Blk (Homo sapiens) (UniProt P51451); conditions: at 1 µM
[19] = molecular target: Protein-tyrosine kinase 6 (Homo sapiens) (UniProt Q13882); conditions: at 1 µM
Protein-tyrosine kinase 6 (Homo sapiens), sequence (Q13882 whole entry, looked up): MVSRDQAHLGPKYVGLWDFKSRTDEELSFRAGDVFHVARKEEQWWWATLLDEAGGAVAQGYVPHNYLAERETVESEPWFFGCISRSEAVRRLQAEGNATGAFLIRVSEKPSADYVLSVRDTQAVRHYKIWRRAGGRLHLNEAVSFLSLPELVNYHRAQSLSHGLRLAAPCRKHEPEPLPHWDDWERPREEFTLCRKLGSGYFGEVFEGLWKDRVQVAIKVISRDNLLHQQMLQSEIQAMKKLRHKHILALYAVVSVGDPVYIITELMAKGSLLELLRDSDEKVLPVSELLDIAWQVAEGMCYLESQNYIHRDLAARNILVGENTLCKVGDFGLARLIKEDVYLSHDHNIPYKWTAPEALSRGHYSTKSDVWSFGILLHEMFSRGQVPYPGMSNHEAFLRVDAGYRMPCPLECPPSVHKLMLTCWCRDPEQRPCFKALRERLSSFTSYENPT

[20] = molecular target: Protein-tyrosine kinase 6 (Homo sapiens) (UniProt Q13882); conditions: at 10 µM

Row | Compound | residual activity [1] | residual activity [2] | residual activity [3] | residual activity [4] | residual activity [5] | residual activity [6] | residual activity [7] | residual activity [8] | residual activity [9] | residual activity [10] | residual activity [11] | residual activity [12] | residual activity [13] | residual activity [14] | residual activity [15] | residual activity [16] | residual activity [17] | residual activity [18] | residual activity [19] | residual activity [20]
1 | O=C1NC(=O)C(c2c[nH]c3ccccc23)=C1c1c[nH]c2ccccc12 | 78% (inactive) | 68% | 78% | 25% | 80% | 45% | 76% | 20% | 114% | 56% | 100% | 67% | 23% | – | – | – | – | – | – | –
2 | COc1ccc(-c2cnc3c(-c4ccsc4)cnn3c2)cc1 | – | 97% | 88% | 94% | – | – | – | – | 95% | 95% | – | – | – | 88% | 76% | 63% | 94% | – | – | –
3 | O=C1C(Cl)=C(N2C(=O)CCC2=O)C(=O)c2ccccc21 | – | 66% | 97% | 83% | – | – | 73% | 36% | 67% | 80% | 91% | 95% | 95% | 91% | 92% | 62% | – | – | – | –
4 | Nc1n[nH]c2nc3ccccc3nc12 | – | 73% | 87% | 83% | 91% | 77% | 77% | 26% | 72% | 96% | 88% | 88% | 88% | 75% | 85% | 30% | 94% | 89% | – | –
5 | O=C1Nc2ccc(Cl)cc2/C1=C/c1cc(Cl)c(O)c(Cl)c1 | – | 42% | 80% | 42% | 57% | 24% | 51% | 2% | 96% | 46% | 95% | 70% | 50% | 87% | 77% | 65% | 71% | 96% | 84% | 65%
6 | NCCNc1ncc(C(N)=O)c(Nc2cccc(C(F)(F)F)c2)n1 | 101% (inactive) | – | – | – | 81% | – | 104% | 46% | – | 58% | – | – | 12% | 78% | 103% | – | 74% | 79% | 74% | 14%
7 | O=C(O)/C=C/c1cc(Br)c(Br)c(Br)c1Br | – | 40% | 75% | 53% | 83% | 38% | 60% | 16% | 98% | 51% | 102% | 91% | 81% | 91% | 86% | 78% | 91% | 99% | 99% | 101%
8 | Oc1cccc(-c2nc(N3CCOCC3)c3oc4ncccc4c3n2)c1 | – | – | – | – | – | – | – | 92% | – | 86% | – | – | – | – | – | – | – | – | – | –
9 | COc1ccc(COc2ccc(Cc3cnc(N)nc3N)cc2OC)cc1 | – | 117% | – | – | 108% | 111% | 110% | 76% | – | 74% | – | – | 98% | – | – | – | 80% | – | – | –
10 | NC(=O)c1ccc(-c2nc(-c3ccc4c(c3)OCCO4)c(-c3ccccn3)[nH]2)cc1 | – | 92% | – | 83% | – | – | 89% | 70% | 84% | 85% | – | – | 85% | 96% | – | 90% | 77% | 88% | – | –
11 | CCCC(=O)Oc1ccc2[nH]c(C(=O)c3cc4ccccc4[nH]3)cc2c1 | – | 96% | – | – | 71% | – | 124% | 47% | 104% | 80% | 94% | – | 64% | – | 102% | 84% | 81% | 70% | 101% | 107%
12 | O=C(Nc1nc2ccccc2n1CCN1CCOCC1)c1cccc([N+](=O)[O-])c1 | – | – | 100% | – | 101% | 103% | 100% | 40% | – | 78% | 100% | 109% | 100% | 110% | – | – | 75% | 111% | – | –
13 | O=C1Cc2c([nH]c3ccc([N+](=O)[O-])cc23)-c2ccccc2N1 | – | – | 81% | 76% | – | 105% | 48% | 22% | – | – | – | – | 33% | 105% | 47% | – | – | 29% | 111% | 107%
14 | O=C(c1cc2cc(O)ccc2[nH]1)c1cc2cc(O)ccc2[nH]1 | – | -6% | 27% | 4% | 23% | 6% | 9% | -1% | 61% | 15% | 78% | 34% | 1% | – | 11% | 24% | 50% | 6% | – | –
15 | CC(C)[C@H](CO)Nc1nc(Nc2cc(N)cc(Cl)c2)c2ncn(C(C)C)c2n1 | – | 15% | 62% | 8% | 70% | 47% | 14% | 2% | 91% | 20% | 48% | 5% | – | – | 75% | 52% | 80% | – | 96% | 83%
